From PubChem BioAssay (NCATS)
Values without a mark were called inactive. For part of these data: Entries with a potency or affinity are not part of this list. The source made the active and inactive calls. How the calls were made is not given here. Square brackets hold non-standard residues; d marks the D form. Peptide text beside a SMILES is read from it. * marks the point of attachment. Sta = CC(C)C[C@H](N)[C@@H](O)CC(=O)O; Isovaleryl = CC(C)CC(=O)*

Key:
[1] = Ebola virus entry assay, green fluorescence channel
[2] = Ebola virus entry assay, blue channel fluorescence
[3] = Ebola virus entry assay, ratio channel
[4] = Ebola virus entry assay, green channel fluorescence
[5] = Ebola virus entry assay, reporter ratio channel; Channel type: primary
[6] = Ebola virus entry assay, blue channel (ratio component)
Wherever efficacy is given: 0% is about no effect.

Structure (SMILES) | efficacy [1] [%] | outcome [2] | outcome [3] | outcome [4] | outcome [5] | outcome [6] | AC50 [5] | AC50 [2] | AC50 [3]
Cc1cn([C@H]2C[C@H](F)[C@@H](CO)O2)c(=O)[nH]c1=O | -14.7 | inactive | inactive | inactive | inactive | inactive |  |  | 
CCNC(=O)NCc1cccc(Cl)c1 | 7 | inactive | inactive | inactive | inactive | inactive |  |  | 
O=C1Nc2cc(Cl)ccc2Oc2ccccc21 | -23 | inactive | inactive | inactive | inactive | inactive |  |  | 
CCN(CC)C(=O)N1CCN(C)CC1 | -16.8 | inactive | inactive | inactive | inactive | inactive |  |  | 
OCc1ccccc1O | -17.7 | inactive | inactive | inactive | inactive | inactive |  |  | 
Oc1ccc(C(O)CNCCCCCCNCC(O)c2ccc(O)c(O)c2)cc1O (stereo unspecified) | 16 | inactive | inactive | inactive |  | inactive | 44.7 µM (active) |  | 
Cc1ccc(O)c(-n2nc3ccccc3n2)c1 | 21 | inactive | inactive | inactive | inactive | inactive |  |  | 
Cc1c(Cn2ccnc2)c2ccccc2n1CCC(=O)O | 14 | inactive | inactive | inactive | inactive | inactive |  |  | 
CC(=O)Oc1ccc(C2(c3ccc(OC(C)=O)cc3)C(=O)Nc3ccccc32)cc1 | -16 | inactive | inactive | inactive | inactive | inactive |  |  | 
CC(=O)OCC(=O)[C@@]1(O)CCC2C3CCC4=CC(=O)CC[C@]4(C)C3[C@@H](O)C[C@@]21C (stereo partly specified) | -12.5 | inactive | inactive | inactive | inactive | inactive |  |  | 
CCOC(=O)[C@H](CCc1ccccc1)N[C@@H](C)C(=O)N1C(=O)N(C)C[C@H]1C(=O)O | -14.8 | inactive | inactive | inactive | inactive | inactive |  |  | 
CN1[C@@H]2CC[C@H]1CC(OC(=O)c1c[nH]c3ccccc13)C2 (stereo partly specified) | 45 | inactive | inactive | inactive |  | inactive | 39.8 µM (active) |  | 
O=C(O)c1cn(C2CC2)c2cc(Cl)c(F)cc2c1=O | 14.4 | inactive | inactive | inactive | inactive | inactive |  |  | 
NCCNC(=O)c1ccc(Cl)cn1 | -25.1 | inactive | inactive | inactive | inactive | inactive |  |  | 
COc1ccnc2c1CCCCC2S(=O)c1nc2ccccc2[nH]1 (stereo unspecified) | -22.9 | inactive | inactive | inactive | inactive | inactive |  |  | 
O=C1c2cccc(O)c2C(=O)c2c(O)cccc21 | -10.2 | inactive | inactive | inactive | inactive | inactive |  |  | 
CC(=O)O[C@H]1CC[C@@]2(C)C(=CC[C@@H]3[C@@H]2CC[C@]2(C)C(C(C)=O)=CC[C@@H]32)C1 | -13.1 | inactive | inactive | inactive | inactive | inactive |  |  | 
O=S(=O)(c1cccc2cnccc12)N1CCCNCC1 | -11.7 | inactive | inactive | inactive | inactive | inactive |  |  | 
CC(=O)[C@H]1CC[C@H]2[C@@H]3CC=C4C[C@@H](O)CC[C@]4(C)[C@H]3CC[C@]12C | -13.3 | inactive | inactive | inactive | inactive | inactive |  |  | 

Structure (SMILES) | efficacy [1] [%] | outcome [2] | outcome [3] | outcome [4] | outcome [5] | outcome [6] | AC50 [5] | AC50 [2] | AC50 [3]
c1ccc2[nH]c(-c3cscn3)nc2c1 | -29.7 | inactive | inactive | inactive | inactive | inactive |  |  | 
O=C(O)CCC(=O)c1ccc(-c2ccccc2)cc1 | 17.7 | inactive | inactive | inactive | inactive | inactive |  |  | 
OC[C@H]1O[C@@H](n2cnc3c(=S)nc[nH]c32)[C@H](O)[C@@H]1O | 23.6 | inactive | inactive | inactive | inactive | inactive |  |  | 
C=Cc1c(C)c2cc3[nH]c(cc4nc(cc5nc(cc1[nH]2)C(C)=C5CCC(=O)O)C(CCC(=O)O)=C4C)c(C)c3C=C | 15.1 | inactive | inactive | inactive | inactive | inactive |  |  | 
O=C(NCCCN1CCOCC1)c1ccc(Cl)cc1 | -12.2 | inactive | inactive | inactive | inactive | inactive |  |  | 
Nc1ccc(C(=O)NCC(=O)O)cc1 | 34 | inactive | inactive | inactive | inactive | inactive |  |  | 
O=C(CCCCC(=O)Nc1c(I)cc(I)c(C(=O)O)c1I)Nc1c(I)cc(I)c(C(=O)O)c1I | 11.5 | inactive | inactive | inactive | inactive | inactive |  |  | 
NNC(=O)CP(=O)(c1ccccc1)c1ccccc1 | 11.5 | inactive | inactive | inactive | inactive | inactive |  |  | 
O=C(O)[C@H](O)[C@@H](O)[C@H](O[C@@H]1O[C@H](CO)[C@H](O)[C@H](O)[C@H]1O)[C@H](O)CO | 24.3 | inactive | inactive | inactive | inactive | inactive |  |  | 
OCC(O)CS (stereo unspecified) | -11.9 | inactive | inactive | inactive | inactive | inactive |  |  | 
Cc1ccc(S(=O)(=O)NC(=O)NC2CCCC2)cc1 | -11.6 | inactive | inactive | inactive | inactive | inactive |  |  | 
CC(=O)N(CC(O)CN(C(C)=O)c1c(I)c(C(=O)NCC(O)CO)c(I)c(C(=O)NCC(O)CO)c1I)c1c(I)c(C(=O)NCC(O)CO)c(I)c(C(=O)NCC(O)CO)c1I (stereo unspecified) | -12.3 | inactive | inactive | inactive | inactive | inactive |  |  | 
O=C(O)C1CCC1 | -19 | inactive | inactive | inactive | inactive | inactive |  |  | 
CCOC(CN1CCN(CC(C)C(=O)c2ccccc2)CC1)c1ccccc1 (stereo unspecified) | 11.6 |  |  | inactive | inactive | inactive |  | 7.08 µM (active) | 10 µM (active)
CCOC(=O)C(C#N)=C(c1ccccc1)c1ccccc1 | 19.4 | inactive | inactive | inactive | inactive | inactive |  |  | 
CC(C)CC(=O)N[C@H](C(=O)N[C@H](C(=O)N[C@@H](CC(C)C)[C@@H](O)CC(=O)N[C@@H](C)C(=O)N[C@@H](CC(C)C)[C@@H](O)CC(=O)O)C(C)C)C(C)C (Isovaleryl-VV[Sta]A[Sta]-OH) | -12.4 | inactive | inactive | inactive | inactive | inactive |  |  | 
O=C(NN1CCCC1)NS(=O)(=O)c1ccc(Cl)cc1 | -14.3 | inactive | inactive | inactive | inactive | inactive |  |  | 
CC(=O)OCC1=C(C(=O)O)N2C(=O)[C@@H](NC(=O)CSc3ccncc3)[C@H]2SC1 | -6.58 | inactive | inactive | inactive | inactive | inactive |  |  | 
c1ccc([C@H]2CN3CCSC3=N2)cc1 | -38.1 | inactive | inactive | inactive | inactive | inactive |  |  | 

Structure (SMILES) | efficacy [1] [%] | outcome [2] | outcome [3] | outcome [4] | outcome [5] | outcome [6] | AC50 [5] | AC50 [2] | AC50 [3]
CCC(CC)(CC(=O)Nc1cccc(/C=C/c2nc(C3CCC3)cs2)c1)C(=O)O | -22.5 | inactive | inactive | inactive | inactive | inactive |  |  | 
CC[N+](CC)(CC)CCOC(=O)C(C1CCCC1)C1CCCC1 | 39.4 | inactive | inactive | inactive | inactive | inactive |  |  | 
CCN[C@H]1C[C@H](C)S(=O)(=O)c2sc(S(N)(=O)=O)cc21 | 10.6 | inactive | inactive | inactive | inactive | inactive |  |  | 
CC(O)COc1ccccc1 (stereo unspecified) | 11.7 | inactive | inactive | inactive | inactive | inactive |  |  | 
CC[N+]1(CC)CCC(=C(c2ccccc2)c2ccccc2)C1C (stereo unspecified) | 13 | inactive | inactive | inactive | inactive | inactive |  |  | 
CC(C)CCCC(C)N (stereo unspecified) | -16.5 | inactive | inactive | inactive | inactive | inactive |  |  | 
CC(=O)N[C@@H](CO)C(=O)N[C@@H](CC(=O)O)C(=O)N[C@@H](CCCCN)C(=O)N1CCC[C@H]1C(=O)O (Ac-SDKP-OH) | 17.5 | inactive | inactive | inactive | inactive | inactive |  |  | 
C[C@]12CCC(=O)C=C1CC[C@@H]1[C@@H]2C(=O)C[C@@]2(C)[C@H]1CC[C@]2(O)C(=O)CO | 28.7 | inactive | inactive | inactive | inactive | inactive |  |  | 
OCC(O)CN1CCN(c2ccccc2)CC1 (stereo unspecified) | 24.6 | inactive | inactive | inactive | inactive | inactive |  |  | 
COCCOC(=O)C1=C(C)NC(C)=C(C(=O)OC/C=C/c2ccccc2)C1c1cccc([N+](=O)[O-])c1 (stereo unspecified) | 17.5 | inactive | inactive | inactive | inactive | inactive |  |  | 
CC(C)=CCNc1ncnc2c1ncn2[C@@H]1O[C@H](CO)[C@@H](O)[C@H]1O | 38.7 | inactive | inactive | inactive | inactive | inactive |  |  | 
NNc1nnc(NN)c2ccccc12 | -13 | inactive | inactive | inactive | inactive | inactive |  |  | 
Cc1ccc(=O)n(-c2ccccc2)c1 | -13.1 | inactive | inactive | inactive | inactive | inactive |  |  | 
CCCN(CCC)C(=O)C(CCC(=O)O)NC(=O)c1ccccc1 (stereo unspecified) | 17.5 | inactive | inactive | inactive | inactive | inactive |  |  | 
CC[N+](CC)(CC(=O)Nc1c(C)cccc1C)Cc1ccccc1 | -14.7 | inactive | inactive | inactive | inactive | inactive |  |  | 
CC(C)(C)c1ccc(C(=O)CCCCl)cc1 | -23.2 | inactive | inactive | inactive | inactive | inactive |  |  | 
Cc1ccc2nc(N)[nH]c(=O)c2c1Sc1ccncc1 | 17.5 | inactive | inactive | inactive | inactive | inactive |  |  | 
O=C(O)c1cccnc1Nc1cccc(C(F)(F)F)c1 | -25.4 | inactive | inactive | inactive | inactive | inactive |  |  | 
